We go through 40 compounds from PubChem BioAssay (EPA / NIEHS).

The source made the active and inactive calls. The calls were made as follows: active = hit-call score of the fitted dose curve at least 0.9, where 1 is the maximum; inactive = score below 0.9.

Read-out in this assay: Thyroid Hormone Responsive (THRSP), THRSP (gene 7069)
Kind of assay: LTEA_HepaRG_THRSP: Life Technologies and Expression Analysis (LTEA) Assay for Thyroid Hormone Responsive (THRSP) using HepaRG (AID 2283536). The conditions noted are these: mRNA level, 48 h; actives raise or lower the signal. Here is the method: LTEA_HepaRG is a cell based, multiplexed-readout assay that uses HepaRG, a human liver cell line, with measurements taken at 48 hours after chemical dosing on a 96-well plate.LTEA_HepaRG_THRSP is one of 102 assay component(s) measured in the LTEA HepaRG cell culture assay. It is a marker of NR mediated metabolism.Data from the assay component LTEA_HepaRG_THRSP was analyzed into 1 endpoint. This assay endpoint, LTEA_HepaRG_THRSP, was analyzed with bidirectional fitting relative to DMSO as the negative control and baseline of activity. Using a type of inducible reporter, measures of mRNA induction for gain or loss-of-signal activity can be used to understand regulation of transcription factor activity. To generalize the intended target to other relatable targets, this assay endpoint is annotated to the growth factor intended target family, where the subfamily is NR mediated metabolism.
A total of 1060 chemcials from the ToxCast library were tested in eight-point concentration-response experiments. Cell culture and cytotoxicity assays were conducted at Thermo Fisher Scientific's Custom Services facility (Madison, WI). A single lot of human HepaRG cells (Thermo Fisher Scientific, Frederick, MD) was used for the cell culture experiments. 96-well format collagen type I coated plates of human HepaRG cells were prepared using established methods. Briefly, cryopreserved HepaRG cells were thawed, plated at a density of approximately 100,000 cells/well in HepaRG Thaw, Plate, and General Purpose media (HPRG770, Thermo Fisher Scientific), and incubated for 48 hours. 0.5% DMSO was selected as vehicle control to balance the requisite need of DMSO in HepaRG cultures to maintain differentiation (for example, baseline metabolism, proportions of hepatocytes vs. cholangiocytes), while enabling further hepatic receptor pathway activation (for example, PXR and CAR) in response to chemical exposure. 48 hours after plating, the culture medium was replaced with HepaRG Serum-Free Incudtion Media. Cells were exposed to each test chemical in duplicate and maintained in CO2 incubators for another 48 hours. Chemical plates were thawed to room temperature and 200x concentrations of treatment groups were prepared. 8-point conentration-reponse curves were made with the highest exposure at 100 uM, followed by half-log dilutions, all in 0.5% DMSO. Each test plate contained variouse controls, induction positive controls (1mM phenobarbital), cytotoxicity positive controls ([…] aflatoxin B1), vehicle controls (0.5% DMSO), and total lysis controls (0.5% DMSO). Cell morphology images were taken using an Essen IncuCyte FLR automated microscope, with six 96-well plates imaged in about 24 minutes. Images were captured and exported and JPEG files. Spent culture media was transfered to black-well plates for the LDH assay, and remaining media was sorted at -80 C for later use. Cells were treated with RLT buffer and frozen until shipped for gene expression analysis. Total RNA was isolated from the cell suspension in 75 uL of Buffer RLT (Qiagen, Germantown, MD 20874) by Quintiles/Expression Analysis (Durham, NC) using a custom isolation procedure. Total RNA from each plate well was transferred to a preamplification plate. Fluidigm's 96.96 Dynamic ArrayTM (Fluidigm, Amsterdam, the Netherlands) technology was used for gene expression analyses by quantitative reverse transcription polymerase chain reaction (qRT-PCR, performed by Quintiles/Expression Analysis, Durham, NC)89. Standard TaqManTM Assays (Applied Biosystems/ThermoFisher Scientific, Foster City, CA) were used to assess the expression of 93 genes selected based on their selectivity and sensitivity to important hepatic receptors known to be modulated by environmental chemicals; importance in human hepatocyte functionality; and hepatotoxicity. […]
`O=C(NS(=O)(=O)/C=C/c1cccs1)c1ccc(F)cc1Br`: the compound was classed as inactive. On to `CC(C)NCC(O)c1ccc(O)c(O)c1` (stereo not given), for which the AC50 is 0.179 µM (active). Turning to `C#CC(O)C(CC)CCCC` (stereo not given), the result was inactive. Turning to `NCCOCCOCCN`, the outcome was inactive. Consider `Nc1nc(=S)c2[nH]cnc2[nH]1`, for which the AC50 was 9.18 µM (active). Turning to `Oc1ccc(O)cc1`, the result was inactive. On to `CCCCC(CC)CO` (stereo not given), for which the result was inactive.

On to `CCOCCOCCO`, for which the outcome was inactive. Consider `NC(=Nc1ccccc1)Nc1ccccc1`, for which the concentration at half-maximal activity (AC50) was 12.8 µM (active). With `NC1CCCCC1`, the compound was called inactive. Regarding `Cc1occc(=O)c1O`, the result was inactive. Regarding `Nc1nc(Cl)nc2c1ncn2[C@H]1C[C@H](O)[C@@H](CO)O1`, the AC50 is 0.888 µM (active). Turning to `COC(=O)CCC(=O)OC`, the outcome was inactive. `CCC(C)N(C)C(=O)c1cc2ccccc2c(-c2ccccc2Cl)n1` (stereo not given): the result was inactive.

For the compound `COc1ccc(OC(F)(F)F)cc1CN[C@H]1CCCN[C@H]1c1ccccc1`, the compound was classed as inactive. For `CC(=O)OCC(COC(C)=O)OC(C)=O`, the outcome was inactive. Regarding `CCCCC(CC)COC(=O)CCCCCCCC(=O)OCC(CC)CCCC` (stereo not given), the call was inactive. Consider `CC(C)c1cccc(C(C)C)c1NC(=O)NS(=O)(=O)c1cc(C(C)(C)O)co1`, for which the call was inactive. Same read-out and setting: next, `CCCCOC(=O)CCCCC(=O)OCCCC`: “inactive”; `C/C=C/C=C/C(=O)O`: “inactive”. On the same count and under the same terms, the result for `OCC(CO)n1cnc(-c2ccc(F)cc2)c1-c1ccnc(Oc2ccccc2)n1` reads “inactive”; that for `CCN(CC)CCOc1ccc(C(=C(Cl)c2ccccc2)c2ccccc2)cc1`, “inactive”. As to `Cc1ccc(-c2cc(C(F)(F)F)nn2-c2ccc(S(N)(=O)=O)cc2)cc1`, the compound was called inactive. In the case of `CC1=C(C)S(=O)(=O)CCS1(=O)=O`, the AC50 is 80 µM (active).

Turning to `CCCCCCC(C=O)=Cc1ccccc1`, the result was inactive. Take `C/C=C/c1ccc(OC)cc1`: the outcome was inactive.

In the case of `OCC(O)CO`, the outcome was inactive. For the compound `Oc1ccccc1O`, the call was inactive. The same measure, in the same setting: the result for `CN(C)C(=O)NC1(c2ccccc2)CCN(CCC[C@]2(c3ccc(Cl)c(Cl)c3)CCCN(C(=O)c3ccccc3)C2)CC1` reads “inactive”; that for `CC(N)=O`, “inactive”. `CCCC(=O)O`: the compound was classed as inactive.

As to `COC(=O)[C@H]1[C@H]2C[C@@H]3c4[nH]c5cc(OC)ccc5c4CCN3C[C@H]2C[C@@H](OC(=O)c2cc(OC)c(OC)c(OC)c2)[C@@H]1OC`, the AC50 was 28.3 µM (active). For `CSc1ccc(Oc2ccc(S(N)(=O)=O)cc2CN(C)C)cc1C`, the compound was classed as inactive. For `CCCC[C@H]1CN(CC2CCOCC2)C(=O)OC12CCN(C1(C)CCN(C(=O)c3c(C)ncnc3C)CC1)CC2`, the compound was called inactive. `CS(=O)(=O)c1ccc([C@@H](C[C@H]2CCC(=O)C2)C(=O)Nc2cnccn2)cc1Cl`: the AC50 was 27.2 µM (active). For `C=CCc1ccc(OC)c(OC)c1`, the compound was called inactive. As to `CC1(C)C(=O)NC(=O)N1CO`, the result was inactive. `CC(C)(O)c1ccc(CNC(=O)c2cccnc2Oc2ccc(F)cc2)cc1`: the compound was classed as inactive. In the case of `Cc1c(C)c2c(c(C)c1O)CCC(C)(COc1ccc(CC3SC(=O)NC3=O)cc1)O2` (stereo not given), the AC50 was 27.1 µM (active). On to `O=C1OC(c2ccc(O)cc2)(c2ccc(O)cc2)c2ccccc21`, for which the AC50 was 80.3 µM (active).
